Source: PubChem BioAssay AID540275 (National Center for Advancing Translational Sciences (NCATS), 2011)
Hit rate of the full screen: of about 320,000 compounds, about 620 (0.19%) were called active. Inconclusive results (about 6%) are left out. Many of the other results were omitted from the sample, so actives are more common in it than they were. A number with no mark means an inactive call. Rule as the data show it: active = activation above about 80%; inconclusive = between about 30% and that limit; inactive = weaker than that.

What follows are compounds tested against Transient receptor potential cation channel subfamily V member 1 (Homo sapiens) (UniProt Q8NER1) (assay: HTS Assay for Compounds that Act as Agonists of the Vanilloid Receptor 1). Conditions: TRPV1-expressing cells, Fluo-8 calcium influx, agonist mode; at 8.33 µM; stronger effect = higher value.
From the text: The transient receptor potential ion channel, family V, number 1, (TRPV1) is one of the most important molecular transducers of painful stimuli and a potential target for analgesic drug development. Although recent clinical trials with orthosteric antagonists have not produced a successful drug because of a hyperthermia side effect and their tendency to block thermal noxious pain, this ion channel is undeniably well placed in the pain pathway, and the idea of blocking pain signals before they enter the CNS is an excellent concept and of proven efficacy when TRPV1 agonists are used. We propose a new approach involving allosteric modulation to impose an activity-dependent constraint within the context of inflammation and tissue damage that would alter the responsiveness of the channel in a way that an orthosteric vanilloid antagonist cannot achieve. We believe that the allosteric modulator approach has not been explored for this target. The main goal of this proposal is to identify additional, new, potent allosteric modulators of TRPV1 that can be used to investigate TRPV1 function. Our recent report provides evidence of proof of concept, but the compounds are just at the edge of utility in terms of potency. […] The question of whether they can be used as analgesic agents is complex, but if suitable compounds are identified then testing for analgesic properties will be conducted. NIH Chemical Genomics Center [NCGC] NIH Molecular Libraries Probe Centers Network [MLPCN] MLPCN Grant: MH089480-1A1 Assay Submitter (PI): Michael Iadarola, National Institute of Dental and Cranofacial Research
Upon TRPV1 activation in TRPV1 cells, the channel opens and extracellular cations flow through the channel into the cytosol. A calcium binding dye (Fluo-8) becomes fluorescent when bound to calcium. This dye is pre-loaded into cells and is used as a marker for calcium influx. The amount of accumulated calcium is precisely quantified using the FDSS kinetic reader and the calcium dye. For the HTS assay, freshly prepared cells are plated at a density of 2000/well in 3 ul medium in 1536-well plates and cultured overnight at 35.5C. Cells will be loaded with 1 ul of the homogeneous calcium dye (ABD Bioquest) at room temperature for 40 to 90 minutes. Plates will be loaded into the FDSS kinetic reader and a 1 sec / cycle for 10 second baseline signal will be measured. Compound library will then be added with a pintool at 23 nl and measured kinetically for 3 minutes. This portion of the read is considered the agonist portion of the screen. Following the 3 minutes of incubation, an on board pipettor will deliver 1 ul of capsaicin for a final concentration equal to the EC20. Signal will be measured kinetically for an additional 2 minutes. This portion of the read is considered the allosteric enhancer portion of the screen. The FDSS reader has a standard filter set capable of measuring calcium bound Fluo-8 (ex=480 and em=520 nm).
Also: 0% is about no effect.

Transient receptor potential cation channel subfamily V member 1 (Homo sapiens), sequence (Q8NER1 whole entry, looked up): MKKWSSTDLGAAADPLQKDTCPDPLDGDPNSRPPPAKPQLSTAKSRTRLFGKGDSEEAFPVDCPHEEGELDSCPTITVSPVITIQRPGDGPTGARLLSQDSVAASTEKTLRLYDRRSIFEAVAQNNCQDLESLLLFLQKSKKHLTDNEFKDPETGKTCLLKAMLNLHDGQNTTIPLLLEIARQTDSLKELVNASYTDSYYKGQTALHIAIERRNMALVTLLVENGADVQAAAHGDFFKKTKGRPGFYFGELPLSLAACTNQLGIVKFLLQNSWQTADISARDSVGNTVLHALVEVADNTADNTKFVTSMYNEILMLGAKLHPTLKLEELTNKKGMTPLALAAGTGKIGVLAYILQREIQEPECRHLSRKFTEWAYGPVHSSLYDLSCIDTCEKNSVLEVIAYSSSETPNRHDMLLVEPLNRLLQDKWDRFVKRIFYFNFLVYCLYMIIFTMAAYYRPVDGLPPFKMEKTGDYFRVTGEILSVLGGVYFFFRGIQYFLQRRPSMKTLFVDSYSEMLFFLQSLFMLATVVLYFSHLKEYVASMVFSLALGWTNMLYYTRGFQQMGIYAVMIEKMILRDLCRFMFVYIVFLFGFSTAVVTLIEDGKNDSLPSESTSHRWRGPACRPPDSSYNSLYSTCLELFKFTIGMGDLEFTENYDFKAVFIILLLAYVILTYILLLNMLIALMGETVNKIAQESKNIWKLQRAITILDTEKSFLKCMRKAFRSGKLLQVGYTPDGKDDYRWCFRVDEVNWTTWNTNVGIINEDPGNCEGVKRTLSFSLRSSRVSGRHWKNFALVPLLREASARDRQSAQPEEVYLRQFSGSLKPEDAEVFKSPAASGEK

Compound | activation
CN(C)c1ccc(/C=C2\NC(=S)N(Cc3ccccc3)C2=O)cc1 | 82.1% (active)
Cc1ccc(C(=O)NCCNC(=O)c2ccccc2)cc1 | 12.5%
CCOC(=O)CSc1nc(N2CCOCC2)c2c(c1C#N)CC(C(C)C)OC2 (stereo not given) | 17.3%
CCCCn1c(N)c(N(CCC(C)C)C(=O)COC(=O)c2cccnc2OCC)c(=O)[nH]c1=O | 1.64%
CC(C)c1ccc(NC(=S)NC2CC3C=CC2C3)cc1 (stereo not given) | 88.8% (active)
CN(C)c1ccc(/C=C/C(=O)c2ccc(C(C)(C)C)cc2)cc1[N+](=O)[O-] | -0.491%
O=C(OCC(=O)N1CCN(C(=O)c2ccco2)CC1)c1ccc(Cl)c(Cl)c1 | 2.6%
Cc1ccc2nc(-c3ccccn3)cc(C(=O)Nc3ccc4c(c3)OCO4)c2c1 | 90.2% (active)
CN(C(=O)CSc1nnc(-c2ccc3c(c2)OCO3)o1)C1CCS(=O)(=O)C1 (stereo not given) | 1.32%
Cc1ccsc1/C=C1\SC(N2CCOCC2)=NC1=O | 16.7%
COc1ccc(S(=O)(=O)Nc2cccc3cccnc23)c(N)c1 | 7.86%
N#Cc1nc(-c2cccc3ccccc23)oc1N | -1.65%
S=C(NNC(=S)NC1CC2C=CC1C2)NC1CC2C=CC1C2 (stereo not given) | 1.8%
CCCN(CC(=O)Nc1ccccc1C)C(=O)c1ccc2[nH]c3c(c2c1)CC(C)CC3 (stereo not given) | 3.39%
Cc1ccc(S(=O)(=O)N(C)C)cc1NC(=O)CN1c2cccc3cccc(c23)S1(=O)=O | -5.6%
Cn1cccc1-c1nc2ccccc2n1C | -1.64%
CCc1ccc(/C=C2\SC(N3CCOCC3)=NC2=O)cc1 | 89.7% (active)
COc1ccc(C)cc1NC(=O)CN1c2cccc3cccc(c23)S1(=O)=O | -0.498%
C[C@H](NC(=O)c1[nH]cnc1C(=O)Nc1nccs1)c1ccccc1 | 3.08%
N#Cc1ccc(OCC(=O)NC(=O)NC2CCS(=O)(=O)C2)cc1 (stereo not given) | -0.359%
Cc1ccc(NC(=O)c2cccc(S(=O)(=O)N3CCCc4ccccc43)c2)nc1 | 21.4%
CC(C)(C)C(=O)CSc1ccc(S(=O)(=O)N2CCCC2)cn1 | 0.185%
O=C(NCCc1ccc(F)cc1)c1ccc(S(=O)(=O)N2CCCCC2)cc1 | 28.8%
Cc1nc(SCC(=O)NC2CCCCC2C)c(C#N)c(C)c1C (stereo not given) | 11%
COC(=O)[C@]1(C)CCC[C@@]2(C)C3CC[C@]4(OC(C)=O)C[C@@]3(CCC21)CC4=NO (stereo not given in full) | 19.3%

Compound | activation
COc1ccccc1C(CNC(=O)c1cccc(S(=O)(=O)Nc2ccc(F)cc2)c1)N(C)C (stereo not given) | 1.81%
Cc1ccc2c(CN3CCN(S(=O)(=O)c4ccccc4C(F)(F)F)CC3)cc(=O)oc2c1 | 4.46%
COc1ccc(CCn2c(=N)c(C(=O)NCC3CCCO3)cc3c(=O)n4cccc(C)c4nc32)cc1OC (stereo not given) | 4.61%
COc1ccc(CCC(=O)N2CCN(S(=O)(=O)c3ccc(OC)cc3)CC2)cc1 | 16.4%
CN(C)CCOc1ccc(Cl)cc1C(C)(C)C | 10.6%
Cc1ccc(C(=O)NCC(c2cccs2)N(C)C)cc1S(=O)(=O)N1CCOCC1 (stereo not given) | 10.3%
CN(CC(=O)NC1CCN(Cc2ccccc2)CC1)S(=O)(=O)c1ccc(Cl)s1 | 7.2%
O=C(NC1CC1)c1ccc(-c2ccccc2)cc1 | 83% (active)
CCc1ccc(C(=O)N2CCN(S(=O)(=O)c3sc(C(=O)O)c(C)c3C(=O)O)CC2)cc1 | 0.16%
CCCCn1nc(C(=O)Nc2cccc(C(=O)NC3CC3)c2)c2ccccc2c1=O | 17.8%
O=C(CSC(=S)N1CCOCC1)c1cc(Br)cc(Br)c1O | -0.207%
Cc1cccc(C(=O)Nc2ccc(CC(=O)O)cc2)c1 | 1.02%
CCc1noc(C)c1C(=O)Nc1nc2ccc(OC)cc2s1 | 8.32%
CN(c1ccccc1)S(=O)(=O)c1cccc(NC(=O)Cc2ccc(Cl)cc2)c1 | 6.78%
CSCCC(NC(=O)c1ccco1)C(=O)NCCc1ccc(F)cc1 (stereo not given) | 0.184%
Cc1cccn2c(=O)c3cc(C(=O)NCCN4CCOCC4)c(=N)n(Cc4cccnc4)c3nc12 | 22.9%
COc1ccccc1Nc1cc(C(=O)NCCCN(C)C2CCCCC2)c2ccccc2n1 | 5.29%
CCOC(=O)c1ccc(NC(=O)c2cccnc2)cc1 | -0.797%
Cc1ccc2ccc3c(c2n1)NS(=O)(=O)c1ccccc1-3 | -1.69%
CCN(CC)S(=O)(=O)c1ccc(N2CCOCC2)c(NC(=O)C(C)Oc2ccc(F)cc2)c1 (stereo not given) | 25.5%
CC(OC(=O)Cc1ccc(F)cc1)C(=O)N1CCc2ccccc21 (stereo not given) | 16.3%
COc1cc(C(=O)OCC(=O)NC23CC4CC(CC(C4)C2)C3)cc(OC)c1OC | 21.9%
COc1ccc(-c2csc(Cc3nc(O)cs3)n2)cc1 | 4.2%
O=C1NCC(=O)N(Cc2ccccc2)/C1=C/c1ccccc1 | 6.12%
COc1ccc2nc(NC(=O)c3ccc(Br)s3)sc2c1 | 97.1% (active)
